# Assay results published in PubChem BioAssay (Tox21).
# Several values for one entry are separate records, joined by “and”; a condition that tells them apart may be missing. Identical values can stand only once. Inconclusive results are not listed. Where a call stands in place of a potency, no number is given. Some compounds were tested as several samples or in several runs, with calls that do not always agree. Activity calls are given as the source filed them. Unless noted, calls come from the whole dose curve; as a rule, active = well fitted curve in the direction sought with a large enough effect in the repeat runs; inconclusive = weak or mixed curves; inactive = no such curve, though single readings can be large; an effect the other way counts as inactive or inconclusive.
# Tests used:
# [1] = target: Retinoic acid receptor RXR-alpha (Homo sapiens) (UniProt P19793); test: qHTS assay to identify small molecule agonists of the RXR signaling pathway (AID 1159527; calls by dose curve; note: nearly all actives have a fitted effect of over 35% in size)
# Retinoic acid receptor RXR-alpha (Homo sapiens), sequence (P19793 whole entry, looked up): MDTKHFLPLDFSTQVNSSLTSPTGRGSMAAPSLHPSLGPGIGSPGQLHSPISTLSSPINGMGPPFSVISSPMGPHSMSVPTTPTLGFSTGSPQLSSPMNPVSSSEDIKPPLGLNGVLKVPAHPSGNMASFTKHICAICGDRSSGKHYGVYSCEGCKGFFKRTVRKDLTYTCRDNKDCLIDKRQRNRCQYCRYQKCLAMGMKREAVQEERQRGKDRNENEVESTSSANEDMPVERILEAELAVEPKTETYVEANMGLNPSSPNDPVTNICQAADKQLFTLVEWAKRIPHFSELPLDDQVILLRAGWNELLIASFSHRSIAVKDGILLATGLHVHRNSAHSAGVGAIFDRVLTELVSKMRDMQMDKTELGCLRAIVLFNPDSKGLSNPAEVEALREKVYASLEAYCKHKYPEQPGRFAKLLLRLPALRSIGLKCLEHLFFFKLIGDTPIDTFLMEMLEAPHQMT
# Method in brief: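 Agonist mode; 9-cis retinoic acid positive control. HEK 293T UAS-bla reporter cells, 2% charcoal-stripped FBS, 16 hr compound exposure at 37 C/5% CO2. LiveBLAzer B/G FRET substrate 2 hr RT; ex 405, em 460/530 nm.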
# [2] = qHTS assay to identify small molecule agonists of the RXR signaling pathway - cell viability counter screen (AID 1159529); note: series mostly up to about 77 µM; nearly all actives have a fitted effect of over 50% in size
# Method in brief: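 Luminescence from CellTiter-Glo (30 min, RT) measured viability in the same wells as the beta-lactamase reporter readout. Cells: GeneBLAzer RXR-alpha HEK 293T, 2% charcoal-stripped FBS. Compound exposure 16 hr, 37 C.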
# [3] = qHTS assay to identify small molecule antagonists of the retinoid acid receptor (RAR) signaling pathway - cell viability counter screen (AID 1159551); note: nearly all actives have a fitted effect of over 35% in size
# Method in brief: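 Seed C3RL4 cells; next day add compound, then retinol to 1 uM final; incubate 6 h at 37 C; add CellTiter-Glo; read luminescence after 30 min at RT.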
# [4] = qHTS assay to identify small molecule antagonists of the retinoic acid receptor (RAR) signaling pathway (AID 1159552; note: nearly all actives have a fitted effect of over 50% in size)
# Method in brief: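 Luminescence from a RARE luciferase reporter in C3RL4 cells served as read-out. Cells received compounds together with 1 uM final retinol and incubated 6 hr at 37 C before detection reagent was added for 30 min at room temperature.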
# [5] = qHTS assay to identify small molecule antagonists of the estrogen related receptor (ERR) signaling pathway from Tox21 library - cell viability counter screen (AID 1224834); note: nearly all actives have a fitted effect of over 30% in size
# Method in brief: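 CellTiter-Fluor fluorescence measured; ERR cells; 17.5 h compound incubation at 37 C; 30 min reagent step.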
# [6] = target: Luciferin 4-monooxygenase (Photinus pyralis) (UniProt P08659); test: qHTS assay to identify small molecule inhibitors of firefly luciferase (AID 1224835); note: nearly all actives have a fitted effect of over 25% in size; note: potency is the fitted concentration of half-maximal effect
# Luciferin 4-monooxygenase (Photinus pyralis), sequence (P08659 whole entry, looked up): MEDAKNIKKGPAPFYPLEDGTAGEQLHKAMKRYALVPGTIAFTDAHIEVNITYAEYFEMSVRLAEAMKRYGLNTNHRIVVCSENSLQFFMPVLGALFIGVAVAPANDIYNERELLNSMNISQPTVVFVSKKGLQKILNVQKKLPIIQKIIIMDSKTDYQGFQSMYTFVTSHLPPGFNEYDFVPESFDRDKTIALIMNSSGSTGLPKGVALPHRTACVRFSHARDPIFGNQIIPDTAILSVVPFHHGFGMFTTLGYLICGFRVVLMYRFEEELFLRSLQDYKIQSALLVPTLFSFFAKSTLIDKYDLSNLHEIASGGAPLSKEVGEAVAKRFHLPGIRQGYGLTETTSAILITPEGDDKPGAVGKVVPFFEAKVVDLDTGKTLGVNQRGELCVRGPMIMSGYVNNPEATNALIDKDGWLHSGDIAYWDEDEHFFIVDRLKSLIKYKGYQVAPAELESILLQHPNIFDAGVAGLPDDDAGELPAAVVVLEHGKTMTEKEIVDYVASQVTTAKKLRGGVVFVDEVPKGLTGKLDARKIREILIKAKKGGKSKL
# Method in brief: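 Biochemical qHTS: compounds run as interplate titrations against purified firefly enzyme, with D-luciferin and ATP each at its KM concentration. Light output recorded by CCD imaging.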
# [7] = qHTS assay to identify small molecule agonists of the constitutive androstane receptor (CAR) signaling pathway - cell viability counter screen (AID 1224836); note: series mostly up to about 92 µM; nearly all actives have a fitted effect of over 45% in size
# Method in brief: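 Viability read-out: CellTiter-Fluor fluorescence after 23 h compound exposure at 37 C/5% CO2 in double-stable HepG2-CYP2B6-hCAR cells, with PK11195 present at 0.75 uM final; compounds tested in 15-point titration.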
# [8] = qHTS assay to identify small molecule antagonists of the constitutive androstane receptor (CAR) signaling pathway - cell viability counter screen (AID 1224837); note: series mostly up to about 92 µM; nearly all actives have a fitted effect of over 45% in size
# Method in brief: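 Using CellTiter-Fluor, viability is scored in HepG2 cells stably carrying hCAR and a 2.2kb CYP2B6 reporter after 23 hr compound exposure across 15 concentrations, with CITCO present at 50 nM.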
# [9] = target: Nuclear receptor subfamily 1 group I member 3 (Homo sapiens) (UniProt Q14994); test: qHTS assay to identify small molecule antagonists of the constitutive androstane receptor (CAR) signaling pathway (AID 1224838);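 note: HepG2 cells stably expressing hCAR with CYP2B6 luciferase reporter stimulated by CITCO; nearly all actives have a fitted effect of over 40% in size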
# Nuclear receptor subfamily 1 group I member 3 (Homo sapiens), sequence (Q14994 whole entry, looked up): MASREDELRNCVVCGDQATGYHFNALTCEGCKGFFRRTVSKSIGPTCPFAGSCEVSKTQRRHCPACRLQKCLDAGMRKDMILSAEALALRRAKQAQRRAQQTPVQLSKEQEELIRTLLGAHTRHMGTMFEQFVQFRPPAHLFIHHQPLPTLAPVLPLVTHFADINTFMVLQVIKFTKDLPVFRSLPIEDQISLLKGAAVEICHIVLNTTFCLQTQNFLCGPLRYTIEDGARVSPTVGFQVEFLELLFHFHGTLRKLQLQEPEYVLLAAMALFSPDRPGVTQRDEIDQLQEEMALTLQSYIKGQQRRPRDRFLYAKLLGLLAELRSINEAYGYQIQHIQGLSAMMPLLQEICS
# Method in brief: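 Reporter luminescence was quantified after 24 h exposure of hCAR/CYP2B6-2.2kb double-stable HepG2 cells to compounds at 15 concentrations in the presence of 50 nM CITCO final.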
# [10] = target: Nuclear receptor subfamily 1 group I member 3 (Homo sapiens) (UniProt Q14994); test: qHTS assay to identify small molecule agonists of the constitutive androstane receptor (CAR) signaling pathway (AID 1224839);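 note: HepG2 cells stably carrying human CAR and a CYP2B6 luciferase reporter; series mostly up to about 92 µM; nearly all actives have a fitted effect of over 15% in size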
# Method in brief: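 Luminescence read-out (ONE-Glo, 30 min, room temperature) from double-stable HepG2-CYP2B6-hCAR cells exposed 24 h to 15-point compound series in presence of 0.75 uM PK11195 final.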
# [11] = qHTS assay to identify small molecule antagonists of the estrogen related receptor signaling pathway with the pleiotropic PPARgamma coactivator (PGC) from Tox21 10K library - cell viability counter screen (AID 1224840; active = well fitted cell-killing curve with a large enough effect in the repeat runs, not every such curve was filed as active; note: nearly all actives have a fitted effect of over 40% in size)
# Method in brief: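 Here the PGC/ERR cells serve as a cytotoxicity control: they are exposed to compounds for 17.5 hours at 37 C, and live-cell signal is quantified using CellTiter-Fluor fluorescence.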
# [12] = target: Thyrotropin receptor (Homo sapiens) (UniProt P16473); test: qHTS assay to identify small molecule agonists of the thyroid stimulating hormone receptor (TSHR) signaling pathway (AID 1224843; calls by dose curve; note: nearly all actives have a fitted effect of over 45% in size)
# Thyrotropin receptor (Homo sapiens), sequence (P16473 whole entry, looked up): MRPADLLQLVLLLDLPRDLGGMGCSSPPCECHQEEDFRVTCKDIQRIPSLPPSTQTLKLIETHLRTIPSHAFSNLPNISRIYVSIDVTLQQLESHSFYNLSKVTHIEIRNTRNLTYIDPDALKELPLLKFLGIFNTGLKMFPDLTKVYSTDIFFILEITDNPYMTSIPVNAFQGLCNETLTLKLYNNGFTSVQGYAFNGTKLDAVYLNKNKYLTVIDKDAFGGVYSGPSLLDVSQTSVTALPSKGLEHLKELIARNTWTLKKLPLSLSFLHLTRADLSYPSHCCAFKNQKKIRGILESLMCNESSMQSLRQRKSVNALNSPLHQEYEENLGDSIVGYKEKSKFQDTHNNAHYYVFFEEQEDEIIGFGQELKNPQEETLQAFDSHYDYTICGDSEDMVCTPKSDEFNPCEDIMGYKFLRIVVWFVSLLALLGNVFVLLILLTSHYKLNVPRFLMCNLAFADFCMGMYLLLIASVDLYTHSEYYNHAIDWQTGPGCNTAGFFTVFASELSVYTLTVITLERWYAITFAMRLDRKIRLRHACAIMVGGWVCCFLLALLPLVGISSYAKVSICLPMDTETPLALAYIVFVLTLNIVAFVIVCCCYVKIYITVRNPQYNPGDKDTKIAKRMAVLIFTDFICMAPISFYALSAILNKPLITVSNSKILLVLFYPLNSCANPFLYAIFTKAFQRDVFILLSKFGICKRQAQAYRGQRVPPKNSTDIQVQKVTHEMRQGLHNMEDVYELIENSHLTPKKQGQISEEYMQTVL
# Method in brief: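 TSHR-HEK293 cells in agonist mode, 30 min room-temperature step, then cAMP measured by competitive HTRF (cAMP-d2 with anti-cAMP cryptate) after 1 h at room temperature. Tested at 15 concentrations in triplicate.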
# [13] = qHTS assay to identify small molecule agonists of the hypoxia (HIF-1) signaling pathway - cell viability counter screen (AID 1224844; calls by dose curve; note: nearly all actives have a fitted effect of over 50% in size)
# Method in brief: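 Multiplexed with the HRE beta-lactamase assay, this viability read used CellTiter-Glo luminescence (30 min, RT) on HRE-bla ME-180 cells treated 17 hrs with compounds in 0.5% dialyzed FBS medium.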
# [14] = qHTS assay to identify small molecule agonists of H2AX (AID 1224845; active = well fitted activation curve with a large enough effect in the signal ratio in the repeat runs, not every such curve was filed as active; the % refers to the signal ratio)
# Method in brief: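 Wild-type CHO-K1 cells, plated overnight, exposed 3hr at 37C to 15 concentrations (0.76% DMSO final). Lysed, then HTRF anti-pH2AX (S139) cryptate and anti-H2AX-d2 antibodies, 24 hr room temperature; 665/620 nm emission read.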
# [15] = qHTS assay to identify small molecule agonists of the hypoxia (HIF-1) signaling pathway (AID 1224846; active = well fitted activation curve with a large enough effect in the signal ratio in the repeat runs, not every such curve was filed as active; the % refers to the signal ratio)
# Method in brief: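 Hypoxia-pathway activation was scored as increased beta-lactamase from an HRE-controlled reporter in ME-180 cells; plated at 2,000 cells per well with 0.5% dialyzed FBS, they were exposed 17 hrs to compounds and then given CCF4-AM.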
# [16] = qHTS assay to identify small molecule antagonists of the estrogen related receptor signaling pathway with the pleiotropic PPARgamma coactivator (PGC) from Tox21 10K library (AID 1224841; call rule not given here; note: actives are mostly falling curves and most rising ones were filed inactive; nearly all actives have a fitted effect of over 50% in size; note: potency is the fitted concentration of half-maximal effect)
# Method in brief: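 Each well held 2,000 PGC/ERR cells, pre-incubated six hours (37 C, 5% CO2). Test substances in DMSO were added by pin tool and left for 18 h at 37 C before luciferase detection by One-Glo.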
# [17] = qHTS assay to identify small molecule agonists of the estrogen related receptor signaling pathway with the pleiotropic PPARgamma coactivator (PGC) from Tox21 10K library (AID 1224842); note: nearly all actives have a fitted effect of over 15% in size
# Method in brief: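 PGC/ERR reporter cell line, 2,000 cells per well, incubated 6 h at 37 C before 23 nL compound in DMSO was added. After 18 h at 37 C, One-Glo luminescence read following 30 min at room temperature.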
# [18] = qHTS assay to identify small molecule antagonists of the estrogen related receptor (ERR) signaling pathway - cell viability counter screen (AID 1224818);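 note: series mostly up to about 46 µM; viability measured after 17.5 h of compound exposure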
# Method in brief: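 In the same ERR cell assay, compound-treated wells (17.5 h, 37 C) were multiplexed with a fluorogenic viability reagent, CellTiter-Fluor, read after 30 min to flag cytotoxic substances.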
# [19] = qHTS assay to identify small molecule antagonists of the estrogen related receptor signaling pathway with the pleiotropic PPARgamma coactivator (PGC) cell viability counter screen (AID 1224822; note: series mostly up to about 46 µM)
# Method in brief: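 Compounds in DMSO, with positive and negative controls, were applied to PGC/ERR cells (2,000/well) and left 17.5 h at 37 C before CellTiter-Fluor detection.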
SMILES,Potency [1],Potency [2],outcome [3],Potency [4],Potency [5],Potency [6],Potency [7],Potency [8],Potency [9],Potency [10],Potency [11],Potency [12],Potency [13],Potency [14],outcome [15],Potency [16],outcome [17],outcome [18],outcome [19]
O=NN1CCCCCCC1,inactive,inactive,inactive,inactive,inactive,inactive,inactive,inactive,inactive,inactive,inactive,inactive,inactive,inactive,inactive,–,–,–,–
CC(C)NC(=O)N1CC(=O)N(c2cc(Cl)cc(Cl)c2)C1=O,inactive,inactive,inactive,–,inactive,inactive,inactive,inactive,inactive,inactive,inactive,inactive,inactive,inactive,inactive,30.6 µM (active) and inactive,inactive,–,–
Nc1ccc(Br)cc1,inactive,inactive,inactive,inactive,–,inactive,inactive,inactive,inactive,–,inactive,inactive,inactive,inactive,inactive,–,–,–,–
CN(N=O)c1ccccc1,inactive,inactive,inactive,–,inactive,inactive,inactive,inactive,inactive,inactive,inactive,inactive,inactive,inactive,inactive,inactive,inactive,–,–
Cc1[nH]c(=O)n(C(C)(C)C)c(=O)c1Cl,inactive,inactive,inactive,inactive,inactive,inactive,inactive,inactive,inactive,inactive,inactive,inactive,inactive,inactive,inactive,–,–,–,–
c1ccc2c(c1)Oc1ccccc1O2,inactive,inactive,inactive,inactive,inactive,–,inactive,inactive,inactive,inactive,inactive,inactive,inactive,inactive,inactive,–,–,–,–
CC(C#N)CCC#N (centres undefined),inactive,inactive,inactive,inactive,inactive,inactive,inactive,inactive,–,–,inactive,inactive,inactive,inactive,inactive,inactive,inactive,–,–
CCCCCCCCCCCC#N,inactive,inactive,inactive,–,inactive,inactive,inactive,inactive,inactive,inactive,inactive,inactive,inactive,inactive,inactive,–,–,–,–
OC(O)C(Cl)(Cl)Cl,inactive,inactive,inactive,inactive,inactive,inactive,inactive,inactive,–,–,inactive,inactive,inactive,inactive,inactive,inactive,inactive,–,–
CC(C)(C)OOC(C)(C)C,inactive,inactive,inactive,–,inactive,inactive,inactive,inactive,inactive,inactive,inactive,inactive,inactive,inactive,inactive,inactive,inactive,–,–
Nc1ccc(Cc2ccc(N)cc2)cc1,inactive,inactive,inactive,inactive,inactive,inactive,inactive,inactive,inactive,–,inactive,inactive,inactive,inactive,inactive,–,–,–,–
Oc1ccccc1Cl,inactive,inactive,inactive,–,inactive,inactive,inactive,inactive,inactive,inactive,inactive,inactive,inactive,inactive,inactive,–,–,–,–
ClCc1cccnc1,inactive,inactive,inactive,–,inactive,inactive,inactive,inactive,inactive,inactive,inactive,inactive,inactive,inactive,inactive,–,–,–,–
CCCN(CCC)N=O,inactive,inactive,inactive,inactive,inactive,inactive,inactive,inactive,inactive,inactive,inactive,inactive,inactive,inactive,inactive,–,–,–,–
CCC[CH2][Sn]([Cl])([Cl])[Cl],inactive,inactive,inactive,–,inactive,inactive,inactive,inactive,inactive,inactive,inactive,inactive,inactive,inactive,inactive,31.1 µM (active),inactive,–,–
O=S(=O)(c1ccc(O)cc1)c1ccc(O)cc1,inactive,inactive,inactive,inactive,inactive,inactive,inactive,inactive,inactive,inactive,inactive,–,inactive,inactive,inactive,–,–,–,–
Cn1cc(-c2ccccc2)c(=O)c(-c2cccc(C(F)(F)F)c2)c1,inactive,inactive,inactive,inactive,–,inactive,inactive,inactive,inactive,inactive,inactive,inactive,inactive,inactive,inactive,inactive,inactive,–,–
CC(C)OC(=O)Nc1cccc(Cl)c1,inactive,inactive,inactive,inactive,inactive,31.3 µM (active) and 35.6 µM (active),inactive,inactive,–,–,inactive,inactive,inactive,inactive,inactive,inactive,inactive,–,–
NCCc1ccc(O)cc1,–,–,–,–,–,–,–,–,–,–,–,–,–,–,–,–,–,inactive,inactive
